# Among all 330,000 compounds or so, about 4,600 (1.4%) were called active.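 The calls were made as follows: active = inhibition of 40% or more at the single tested concentration; inactive = the rest.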 Many of the other results were omitted from the sample, so actives are more common in it than they were.
# Experiment: wild-type TIM10 yeast growth inhibition – luminescence, uHTS, counter-screen for tim10-1 yeast inhibitor project, primary screen (AID 463195);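 also: wild-type TIM10 isogenic control strain grown at permissive 25 °C; 0% = DMSO yeast wells and 100% = minimal medium wells without yeast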
# Details: S. cerevisiae TIM10 strain growth, BacTiter-Glo luminescence, 24 h; at 10 µM; active compounds read high
row,SMILES,inhibition
1,CC(=O)C[C@H](O)CC(=O)[C@@H]1OC(=O)[C@@H](C)C/C=C\Cc2ccccc21,4.22% (inactive)
2,COc1cc(/C=N/NC(=O)c2ccccc2)ccc1OS(=O)(=O)c1ccccc1,43.1% (active)
3,Cc1ccc(N(CC(=O)NCC2CCCO2)C(=O)CNS(=O)(=O)c2ccc(Cl)cc2)cc1 (configuration not stated),11.1% (inactive)
4,COc1ccc(S(=O)(=O)N(CC(=O)N/N=C/c2ccc(C(=O)O)cc2)Cc2ccccc2)cc1OC,-21.2% (inactive)
5,O=C(CCN1C(=O)[C@@H]2Cc3ccccc3CN2C1=O)NCc1ccccc1,4.78% (inactive)
6,Cc1cccc([C@@H]2[C@@H]3C(=O)N(Cc4ccccc4)C(=O)[C@@H]3[C@]3(C)C(=O)N(c4ccc(Br)cc4)C(=O)N23)c1,4.22% (inactive)
7,COc1c(N2CCN(C(=S)Nc3ccccc3F)C(C)C2)c(F)cc2c(=O)c(C(=O)O)cn(C3CC3)c12 (configuration not stated),2.41% (inactive)
8,COC(C[C@@H](O)C[C@H](O)[C@H](C)OCc1ccccc1)OC,-0.06% (inactive)
9,COc1cccc(CNc2nc(C(F)(F)F)nc3ccccc23)c1,44.2% (active)
10,CC(=O)c1c(Nc2ccccc2)sc(C(=O)c2ccccc2)c1C,-7.77% (inactive)
11,COc1ccc(Nc2ccc([N+](=O)[O-])cn2)cn1,1.7% (inactive)
12,CSc1nc2nc(-c3cccc(C(F)(F)F)c3)ccn2n1,-28% (inactive)
13,CN1C(=O)/C(=N/OC(=O)c2ccccc2Br)c2ccccc21,68.9% (active)
14,NC(=O)c1ccsc1NC(=O)c1ccco1,8.27% (inactive)
15,COc1ccc(C(=O)NC(C)c2nccs2)cc1OC1CCN(C(C)C)CC1 (configuration not stated),-15% (inactive)
16,CCC(C)(C)n1nnnc1C(c1cccs1)N1CCN(c2nc3ccccc3s2)CC1 (configuration not stated),37.8% (inactive)
17,O/N=C(\c1ccc2c(c1)OCCO2)C1CCCCC1,3.12% (inactive)
18,Cc1[nH]c2ccccc2c1/C=C(/C#N)C(=O)NC(C)C,17.7% (inactive)
19,COc1cc2c(cc1NC(=O)COC(=O)/C=C/c1ccccc1)oc1ccccc12,-21.9% (inactive)
20,CC1=C(C(N)=O)C(c2ccc(Br)cc2)n2ncnc2N1 (configuration not stated),-4.88% (inactive)
21,CN(C)CCN(C(=O)C1CCCCC1)c1nc2cc3c(cc2s1)OCO3,11.6% (inactive)
22,CCOC(=O)C1=C(C)NC(=O)N(C(C)=O)C1c1ccc(Cl)cc1 (configuration not stated),29.2% (inactive)
23,CCOC(=O)[C@@H]1[C@H]2COc3ccc(Br)cc3[C@H]2N2C(=O)N(c3ccc(C)cc3)C(=O)[C@@]12C,13.9% (inactive)

row,SMILES,inhibition
1,Cc1cc2cc(CNC(=O)c3ccc(S(=O)(=O)N4CCOCC4)cc3)ccc2[nH]1,7.18% (inactive)
2,CCc1ccc(CN2C(=O)c3ccccc3C2C(=O)NCC2CCCO2)cc1 (configuration not stated),-1.35% (inactive)
3,COc1ccc(-c2cn[nH]c2-c2ccc(OC)cc2)cc1,35% (inactive)
4,CC/S(CC1CC1(Cl)Cl)=N\S(=O)(=O)c1ccc(C)cc1 (configuration not stated),0.564% (inactive)
5,CCn1c(SCC(=O)NC2CC2)nnc1-c1ccncc1,-12.4% (inactive)
6,CCC12CN3CC(CC)(CN(C1)C31C(=O)N(C)c3ccc(C)cc31)C2=O (configuration not stated),-4.81% (inactive)
7,CCCOc1ccc(NC(=O)C2OC3OC(C)(C)OC3C3OC(C)(C)OC23)cc1 (configuration not stated),-2.42% (inactive)
8,CCN(/N=C/c1ccccc1)c1cc(=O)n(C)c(=O)[nH]1,19.2% (inactive)
9,CCOC(=O)C(=Cc1ccccc1OC)C(=O)OCC,49% (active)
10,COCCOC(=O)C1=C(C)N=c2s/c(=C\c3cccs3)c(=O)n2C1c1cccs1 (configuration not stated),21.4% (inactive)
11,Cc1cc(Cl)ccc1OCc1nc(-c2ccncc2)no1,-5.93% (inactive)
12,O=C(O)c1ccccc1N=N/C(=N/Nc1cc(S(=O)(=O)O)ccc1O)c1ccccc1,0.626% (inactive)
13,COc1ccc(CNC(=O)C2CCN(C(=O)c3ccco3)CC2)cc1,6.55% (inactive)
14,Cc1ccc(C)c(NC(=O)C2Cc3ccccc3CN2C(=O)OCc2ccccc2)c1 (configuration not stated),27.9% (inactive)
15,CCOc1ccc(/C=N/NC(N)=S)cc1,-25.2% (inactive)
16,O=C(CNS(=O)(=O)c1ccc(Br)s1)N1CCN(C(=O)c2ccco2)CC1,-4.25% (inactive)
17,CCN(CC)P(=O)(/C(Cl)=C\Nc1c(C)n(C)n(-c2ccccc2)c1=O)N(CC)CC,2.07% (inactive)
18,Cc1onc(-c2ccccc2Cl)c1C(=O)OCC(=O)c1ccccc1,23.4% (inactive)
19,Cc1cc(SCc2c(F)cccc2Cl)nc(=O)[nH]1,9.07% (inactive)
20,CC(=O)c1ccc(NC(=S)NC(=O)CC(C)C)cc1,28.8% (inactive)
21,Cc1ccc(-c2noc(CCC(=O)Nc3ccccc3N3CCN(C)CC3)n2)cc1,10.4% (inactive)
22,CC(=O)Nc1ccc(S(=O)(=O)NCC(=O)OCc2cc(=O)oc3ccc4ccccc4c23)cc1,6.88% (inactive)
23,CC(/C=N/NC(=O)c1cc(-c2ccc3ccccc3c2)n[nH]1)=C\c1ccco1,45.8% (active)

row,SMILES,inhibition
1,Cc1cccc(N=Nc2c(O)[nH]c3ccc(F)cc23)c1,45% (active)
2,CCCCn1c(N)c(N(CCC(C)C)C(=O)c2ccc([N+](=O)[O-])o2)c(=O)[nH]c1=O,-3.66% (inactive)
3,O=C1NC(=O)C2C1C(c1ccc([N+](=O)[O-])cc1)=NN2Cc1ccccc1 (configuration not stated),46.2% (active)
4,CCCCN(CC)C(=O)CN(C)S(=O)(=O)c1cccc2nsnc12,-12.4% (inactive)
5,CCCc1[nH]nc2c1C(c1ccc(OC(=O)c3ccco3)cc1)C(C#N)=C(N)O2 (configuration not stated),3.44% (inactive)
6,C[C@@H]1C(c2ccc(F)cc2)=NN(c2ccc(Br)cc2)[C@H]1C(=O)N1CCOC1=O,44.2% (active)
7,COc1ccc(Oc2coc3cc(OC(=O)c4cncc(Br)c4)ccc3c2=O)cc1,22.3% (inactive)
8,O=C(CN1CCN(c2nc(-c3ccccc3)cs2)CC1)NCc1ccc2c(c1)OCO2,18.3% (inactive)
9,Cc1noc(C)c1NC(=O)Nc1cccc2c1O[C@H](CN(C)S(=O)(=O)c1c(C)noc1C)[C@@H](C)CN([C@H](C)CO)C2=O,9.51% (inactive)
10,COC(=O)c1sccc1NC(=O)COc1ccc(Cl)cc1,12.6% (inactive)
11,CC(C)NC(=O)/C(C#N)=C\c1ccc(N(C)C)c(Br)c1,55.1% (active)
12,O=C(CN1CCCCC1)N1c2ccccc2Sc2ccc(C(F)(F)F)cc21,13.9% (inactive)
13,CCCCCC(=O)Nc1ccc(-c2cn3cccnc3n2)cc1,33.6% (inactive)
14,COc1ccc(NC(=O)/C(Cl)=C(/Cl)S(=O)Cc2ccc(C)cc2)cn1 (configuration not stated),57.6% (active)
15,CC(=O)Nc1ccc(N2C(=O)C3C4C=CC(CC4)C3C2=O)cc1 (configuration not stated),3.72% (inactive)
16,Cc1cccc(-c2nc3ccc(C(=O)NCCN4CCN(C)CC4)cc3nc2-c2cccc(C)c2)c1,11.7% (inactive)
17,CCCC(C(=O)N1CCOCC1)N1C(=O)C2C3C=CC(C3)C2C1=O (configuration not stated),-10.3% (inactive)
18,CC(C)NC(=O)NC(=O)CSc1nnc(-c2ccccc2F)n1N,5.49% (inactive)
19,O=C(c1ccccn1)c1ncc(C(F)(F)F)cc1Cl,-12.3% (inactive)
20,O=C1C2N=NN(CC(=O)N3N=C(c4cccc5ccccc45)CC3c3ccccc3)C2C(=O)N1c1ccccc1 (configuration not stated),22.8% (inactive)
21,N/C(=N\OC(=O)CCc1ccccc1)c1ccc(Cl)cc1,57.5% (active)
22,COC(=O)CNC(=O)C(CCSC)NC(C)=O (configuration not stated),-26.2% (inactive)
23,Cc1cc(C)c(S(=O)(=O)N2CCC(C(=O)OCc3c(C)noc3C)CC2)c(C)c1,8.76% (inactive)

row,SMILES,inhibition
1,CN1C(=O)/C(=C\c2cc(Br)cs2)c2ccccc21,30.2% (inactive)
2,CCN(C(=O)COc1ccc(C(=O)c2ccccc2)cc1)c1ccccc1,16.5% (inactive)
3,CCCCn1nc(C(=O)Nc2ccc(S(=O)(=O)Nc3ncccn3)cc2)c2ccccc2c1=O,6.41% (inactive)
4,COc1cccc(-n2cc3c(c2-c2ccccc2)c(=O)n(C)c(=O)n3C)c1,-0.343% (inactive)
5,O=c1oc2ccccc2cc1-c1csc(Nc2ccc(O)cc2)n1,43.9% (active)
6,Cc1ccc(C(=O)Nc2ccc(C)c(S(=O)(=O)N(C)C)c2)s1,10.9% (inactive)
7,COc1ccc(-c2cc3nc(C)c(CCC(=O)NC(C)CCc4ccco4)c(C)n3n2)c(OC)c1 (configuration not stated),23.7% (inactive)
8,COC(=O)c1ccc(C2C3=C(Nc4nnnn42)c2ccccc2OC3)cc1 (configuration not stated),27.5% (inactive)
9,S=C(Nc1ccc(Br)cc1)NC1CCN(Cc2ccccc2)CC1,-24.3% (inactive)
10,CC(C)c1ccc(S(=O)(=O)N2CCN(C(C)C(=O)NC3CCCC3)CC2)cc1 (configuration not stated),-30.5% (inactive)
11,COC(=O)CN1C(=O)C(C)(C)Oc2ccc(C(=O)Nc3cccc(OC)c3)cc21,-1.11% (inactive)
12,COCCNC(=O)COc1ccc(N(C)S(=O)(=O)c2ccc3ccccc3c2)cc1,20.2% (inactive)
13,O=Cc1c(N2CCN(c3cccc(Cl)c3)CC2)nc2ccccn2c1=O,40.1% (active)
14,Cc1c(NC(=O)Nc2ccccc2Cl)sc(=S)n1C,2.45% (inactive)
15,COc1ccc(Cn2c(-c3ccc(Cl)cc3)c[n+]3ccccc23)cc1,45.6% (active)
16,CCOc1ccc(C(CC(=O)O)n2cnnn2)cc1OC (configuration not stated),-1.38% (inactive)
17,COc1ccc(N2CCC(CNC(=S)Nc3c(C)cccc3C)C2)cc1 (configuration not stated),16.7% (inactive)
18,CC(C)(C)N(CC#CCC(O)(c1ccccc1)C1CCCC1)CCO (configuration not stated),0.266% (inactive)
19,COc1ccccc1-c1nnc(-c2ccc(F)cc2)o1,14.8% (inactive)
20,O=[N+]([O-])c1cc(C(F)(F)F)ccc1NCCc1ccncc1,6.18% (inactive)
21,CC1CCN(C(=O)c2cc3nc(C4CC4)cc(C(F)(F)F)n3n2)CC1,16.4% (inactive)
22,Cc1cccc(NC(=O)CN2CCN(C(=O)C3CCN(C(=O)/C=C/c4ccccc4)CC3)CC2)c1C,8.87% (inactive)
23,Cc1cc(C)c2nc(-c3cccnc3)cc(C(=O)Nc3ccc(S(=O)(=O)Nc4onc(C)c4C)cc3)c2c1,-10% (inactive)
